# Experimental data from PubChem BioAssay (EPA / NIEHS).
# Results filed as inconclusive are left out. The source made the active and inactive calls. Rule for the calls: active = hit-call score of the fitted dose curve at least 0.9, where 1 is the maximum; inconclusive = response in the unintended direction; inactive = score below 0.9.
# Target: human Retinoid X Receptor beta (RXRb), RXRB (gene 6257) (UniProt P28702)
# Assay: ATG_RXRb_TRANS: Attagene TRANS-FACTORIAL HepG2 Assay for human Retinoid X Receptor beta (RXRb) (AID 2283013)
# In short: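 Readout is reporter transcript induction after 24 h dosing. It is measured by RT-PCR of total RNA followed by fluorescent capillary electrophoresis. HepG2 liver cells carry transfected multiple reporter units driven by an exogenous RXRb-Gal4 fusion; activity is relative to DMSO.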
# Sequence of human Retinoid X Receptor beta (RXRb), RXRB (gene 6257) (P28702 whole entry, looked up): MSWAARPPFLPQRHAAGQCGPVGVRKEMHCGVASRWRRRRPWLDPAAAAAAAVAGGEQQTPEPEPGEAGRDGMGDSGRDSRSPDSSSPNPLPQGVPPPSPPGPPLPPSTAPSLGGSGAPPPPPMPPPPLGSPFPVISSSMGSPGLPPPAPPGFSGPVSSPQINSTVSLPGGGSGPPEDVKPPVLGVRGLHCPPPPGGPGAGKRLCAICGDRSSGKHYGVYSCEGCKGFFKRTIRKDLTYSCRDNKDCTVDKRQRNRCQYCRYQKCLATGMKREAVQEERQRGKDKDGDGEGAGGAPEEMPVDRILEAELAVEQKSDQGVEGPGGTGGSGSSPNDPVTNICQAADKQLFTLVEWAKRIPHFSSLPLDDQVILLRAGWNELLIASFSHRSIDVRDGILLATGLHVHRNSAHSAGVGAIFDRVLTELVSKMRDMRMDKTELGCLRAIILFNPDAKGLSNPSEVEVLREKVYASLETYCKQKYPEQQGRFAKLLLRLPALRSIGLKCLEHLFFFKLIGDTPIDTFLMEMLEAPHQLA
SMILES,outcome,AC50
CN(C)c1ccc(N=O)cc1,inactive,
CN(CCCC(O)c1cccnc1)N=O (centres undefined),inactive,
C[C@]12CC[C@@H](O)C[C@@H]1CC[C@@H]1[C@@H]2CC[C@]2(C)C(=O)CC[C@@H]12,inactive,
CC(C=O)Cc1ccc2c(c1)OCO2 (centres undefined),inactive,
C#CCOC(=O)/C=C(C)/C=C/CC(C)CCCC(C)C (centres undefined),,3.9 µM (active)
OC[C@@H](O)[C@H]1O[C@@H]2O[C@H](C(Cl)(Cl)Cl)O[C@@H]2[C@H]1O,inactive,
O=C(O)C1(c2ccc3c(c2)OC[C@H](Cc2ccc(-c4ccccc4)cc2)[C@H]3O)CCCC1,inactive,
CCNc1nc(NCC)nc(SC)n1,inactive,
CCOP(=O)(OCC)SCCSCC,inactive,
NC(=O)CCl,inactive,
O=C1c2ccccc2C(=O)C1C(=O)C(c1ccccc1)c1ccc(Cl)cc1 (centres undefined),inactive,
Oc1c(Br)cc(Br)cc1Br,inactive,
CC(C)(C)c1cc([N+](=O)[O-])cc(C(C)(C)C)c1O,,2.54 µM (active)
Brc1c(Br)c(Br)c(Oc2c(Br)c(Br)c(Br)c(Br)c2Br)c(Br)c1Br,inactive,
OC(Cc1ccccc1Cl)(Cn1cncn1)C1(Cl)CC1 (centres undefined),inactive,
Cc1c([N+](=O)[O-])c(C)c([N+](=O)[O-])c(C(C)(C)C)c1[N+](=O)[O-],,1.12 µM (active)
CCCCCCCCCCBr,,100 µM (active)
COC(F)(C(F)(F)C(F)(F)F)C(F)(C(F)(F)F)C(F)(F)F (centres undefined),inactive,
CCCCN(CCCC)C(=S)[S-].CCCCN(CCCC)C(=S)[S-].[Ni+2],inactive,
CCCCCCCCCCCCCl,,65.2 µM (active)
Cc1cc(-c2cc(C)c(N)c(C)c2)cc(C)c1N,,25.4 µM (active)
COc1ccccc1N,inactive,
CC(C)=CC1C(C(=O)OCc2cccc(Oc3ccccc3)c2)C1(C)C (centres undefined),inactive,
Nc1c(Oc2ccccc2)cc(O)c2c1C(=O)c1ccccc1C2=O,,17.4 µM (active)

# Target: human Thyroid Receptor alpha (THRa1), THRA (gene 7067) (UniProt P10827)
# Assay: ATG_THRa1_TRANS: Attagene TRANS-FACTORIAL HepG2 Assay for human Thyroid Receptor alpha (THRa1) (AID 2283014)
# In short: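 Transient HepG2 transfection, NR-Gal4 chimera driving GAL4-UAS reporters; 24 h compound exposure; total RNA, oligo(dT) RT, PCR, fluorescent primer extension, capillary electrophoresis. Upward direction vs DMSO control.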
# Sequence of human Thyroid Receptor alpha (THRa1), THRA (gene 7067) (P10827 whole entry, looked up): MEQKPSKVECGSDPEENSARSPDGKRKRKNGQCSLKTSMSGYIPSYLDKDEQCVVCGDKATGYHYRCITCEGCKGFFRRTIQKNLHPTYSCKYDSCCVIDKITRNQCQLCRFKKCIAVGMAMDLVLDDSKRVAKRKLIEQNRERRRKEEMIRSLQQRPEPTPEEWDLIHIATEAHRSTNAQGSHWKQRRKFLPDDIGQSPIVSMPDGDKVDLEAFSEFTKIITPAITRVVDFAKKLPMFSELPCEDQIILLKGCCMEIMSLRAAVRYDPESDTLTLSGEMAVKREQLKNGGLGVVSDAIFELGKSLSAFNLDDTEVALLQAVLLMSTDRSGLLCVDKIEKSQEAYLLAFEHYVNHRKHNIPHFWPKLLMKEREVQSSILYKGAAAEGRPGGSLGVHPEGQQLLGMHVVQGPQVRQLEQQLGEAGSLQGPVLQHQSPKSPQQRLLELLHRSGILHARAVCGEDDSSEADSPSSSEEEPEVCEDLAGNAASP
SMILES,outcome,AC50
CN(C)c1ccc(N=O)cc1,inactive,
CC(C)CC(C)(c1ccc(O)cc1)c1ccc(O)cc1,inactive,
CC(C=O)Cc1ccc2c(c1)OCO2 (centres undefined),inactive,
Nc1ccc(N)cc1,inactive,
CC(C)(c1ccc(O)c(-c2ccccc2)c1)c1ccc(O)c(-c2ccccc2)c1,inactive,
O=C(O)C1(c2ccc3c(c2)OC[C@H](Cc2ccc(-c4ccccc4)cc2)[C@H]3O)CCCC1,inactive,
O=C(Nc1ccc(Br)cc1)c1cc(Br)cc(Br)c1O,inactive,
CCNc1nc(NCC)nc(SC)n1,inactive,
CCOP(=O)(OCC)SCCSCC,inactive,
O=C1c2ccccc2C(=O)C1C(=O)C(c1ccccc1)c1ccc(Cl)cc1 (centres undefined),,7.69 µM (active)
CCCCOC(C)=O,inactive,
Oc1c(Br)cc(Br)cc1Br,,100 µM (active)
Brc1c(Br)c(Br)c(Oc2c(Br)c(Br)c(Br)c(Br)c2Br)c(Br)c1Br,inactive,
COC(F)(C(F)(F)C(F)(F)F)C(F)(C(F)(F)F)C(F)(F)F (centres undefined),inactive,
Cc1cc(-c2cc(C)c(N)c(C)c2)cc(C)c1N,inactive,
COc1ccccc1N,inactive,
Nc1c(Oc2ccccc2)cc(O)c2c1C(=O)c1ccccc1C2=O,inactive,
Cc1ccc2nc3sc(=O)sc3nc2c1,,6.55 µM (active)
CN(C1CCCCC1)C1CCCCC1,inactive,
CC(C)[N+](=O)[O-],inactive,
